Our source for the NP40-soluble protein abundance values is the supplement of paper PMC6411743.

± gives the standard deviation of the averaged measurements. The full data set covers some 6,500 targets. This sample favours those with the largest changes.

Compound in the assay: Nc1ncnc2c1ncn2[C@@H]1O[C@H](COP(=O)(O)OP(=O)(O)OP(=O)(O)O)[C@@H](O)[C@H]1O [adenosine triphosphate]
The assay can be described thus: NP40-soluble protein abundance relative to vehicle (solubility fold change) (ratio); higher = more soluble protein in presence of ATP. Summed up: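 Jurkat crude lysate (Dounce-homogenised) was treated with eight concentrations from 0.1 to 10 mM for 10 min at room temperature, then 3 min at 37 °C. It was solubilised with 0.8% NP40 and benzonase (60 min, 4 °C) and ultracentrifuged, and the supernatant was TMT-labelled for LC-MS/MS. Intensities were vsn-normalised, and the value is the fold change against the NP40-processed vehicle per replicate, from three independent experiments.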

UniProt P62253, sequence (P62253 whole entry): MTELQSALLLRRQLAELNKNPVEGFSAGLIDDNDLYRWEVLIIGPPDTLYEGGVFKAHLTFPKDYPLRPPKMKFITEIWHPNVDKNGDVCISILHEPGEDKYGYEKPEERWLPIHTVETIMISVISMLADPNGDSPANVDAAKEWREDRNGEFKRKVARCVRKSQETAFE
UniProt P21675, sequence (P21675 whole entry): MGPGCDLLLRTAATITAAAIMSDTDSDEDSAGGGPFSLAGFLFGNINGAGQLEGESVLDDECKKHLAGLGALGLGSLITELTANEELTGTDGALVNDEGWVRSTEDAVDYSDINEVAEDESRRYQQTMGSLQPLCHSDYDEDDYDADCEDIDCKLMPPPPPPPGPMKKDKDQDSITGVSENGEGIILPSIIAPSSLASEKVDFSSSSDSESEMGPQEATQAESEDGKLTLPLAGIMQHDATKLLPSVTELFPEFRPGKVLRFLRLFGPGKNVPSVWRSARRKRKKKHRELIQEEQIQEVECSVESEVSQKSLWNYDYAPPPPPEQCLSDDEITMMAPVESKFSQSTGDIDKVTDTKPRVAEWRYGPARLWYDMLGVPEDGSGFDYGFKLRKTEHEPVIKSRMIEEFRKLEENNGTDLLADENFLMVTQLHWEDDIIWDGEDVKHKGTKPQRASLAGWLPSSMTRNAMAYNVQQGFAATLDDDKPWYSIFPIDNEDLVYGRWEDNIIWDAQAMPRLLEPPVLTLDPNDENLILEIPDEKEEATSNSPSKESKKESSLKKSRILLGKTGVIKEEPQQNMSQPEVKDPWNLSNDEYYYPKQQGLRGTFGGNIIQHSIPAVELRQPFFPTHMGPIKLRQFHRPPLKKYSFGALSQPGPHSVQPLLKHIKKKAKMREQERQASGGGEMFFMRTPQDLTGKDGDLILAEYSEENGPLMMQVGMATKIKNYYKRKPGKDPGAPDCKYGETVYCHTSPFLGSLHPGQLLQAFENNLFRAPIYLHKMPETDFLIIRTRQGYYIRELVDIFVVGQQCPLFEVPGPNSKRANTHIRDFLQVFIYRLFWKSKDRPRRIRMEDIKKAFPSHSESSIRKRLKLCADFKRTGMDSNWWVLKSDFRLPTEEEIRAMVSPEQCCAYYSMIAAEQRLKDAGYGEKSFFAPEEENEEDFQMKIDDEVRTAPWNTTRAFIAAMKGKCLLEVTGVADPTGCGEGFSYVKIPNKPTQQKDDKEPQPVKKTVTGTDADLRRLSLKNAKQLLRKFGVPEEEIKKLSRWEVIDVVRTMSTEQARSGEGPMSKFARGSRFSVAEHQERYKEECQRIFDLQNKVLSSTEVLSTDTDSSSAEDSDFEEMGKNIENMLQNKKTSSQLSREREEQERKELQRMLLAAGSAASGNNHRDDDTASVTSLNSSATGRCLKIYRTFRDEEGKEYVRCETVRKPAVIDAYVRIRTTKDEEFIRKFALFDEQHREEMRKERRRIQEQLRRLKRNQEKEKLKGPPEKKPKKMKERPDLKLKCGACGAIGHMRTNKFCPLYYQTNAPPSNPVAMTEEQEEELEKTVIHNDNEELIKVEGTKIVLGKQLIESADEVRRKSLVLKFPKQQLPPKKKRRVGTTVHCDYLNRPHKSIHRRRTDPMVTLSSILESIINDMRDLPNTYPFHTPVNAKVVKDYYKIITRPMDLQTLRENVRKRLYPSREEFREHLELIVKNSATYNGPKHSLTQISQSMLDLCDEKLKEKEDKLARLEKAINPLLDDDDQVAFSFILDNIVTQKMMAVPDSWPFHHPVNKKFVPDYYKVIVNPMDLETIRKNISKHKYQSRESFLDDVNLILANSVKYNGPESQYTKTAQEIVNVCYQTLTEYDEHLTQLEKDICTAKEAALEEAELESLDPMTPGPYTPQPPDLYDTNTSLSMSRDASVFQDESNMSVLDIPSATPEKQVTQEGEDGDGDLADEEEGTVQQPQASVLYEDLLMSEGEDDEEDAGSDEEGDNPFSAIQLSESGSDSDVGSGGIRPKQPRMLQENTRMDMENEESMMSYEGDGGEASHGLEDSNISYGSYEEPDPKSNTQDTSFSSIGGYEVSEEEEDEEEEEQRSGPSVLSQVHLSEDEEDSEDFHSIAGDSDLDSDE

UniProt P62253: the NP40-soluble protein abundance reads like this: (concentration: 1mM) 1.06 ± 0.053; (concentration: 2mM) 1.05 ± 0.071; (concentration: 4mM) 1 ± 0.07; (concentration: 6mM) 1.01 ± 0.11; (concentration: 8mM) 1.03 ± 0.097; (concentration: 10mM) 0.947 ± 0.049.

Regarding UniProt Q02880-2, the NP40-soluble protein abundance was 1.28 ± 0.061 (concentration: 1mM); 1.36 ± 0.045 (concentration: 2mM); 1.57 ± 0.067 (concentration: 4mM); 1.73 ± 0.13 (concentration: 6mM); 1.99 ± 0.11 (concentration: 8mM); 2.07 ± 0.057 (concentration: 10mM).

As for “UniProt P21675|P21675-12|P21675-2|P21675-3|P21675-4|P21675-5|P21675-6|P21675-7|P21675-9”, the NP40-soluble protein abundance reads like this: (concentration: 1mM) 1.11 ± 0.067; (concentration: 2mM) 1.11 ± 0.048; (concentration: 4mM) 1.11 ± 0.066; (concentration: 6mM) 1.15 ± 0.14; (concentration: 8mM) 1.2 ± 0.079; (concentration: 10mM) 1.19 ± 0.091.
